SMILES strings stand for the structures. The panel holds about 83,000 compounds, 20% with a hit somewhere; the sample as a whole holds those more often.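 Cell lines were cultured in 96-well plates, exposed to a single compound concentration, and assessed for percent growth 48 hours later.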 Active and inactive are the calls of the source.

The subject of the experiment is HCT-15 colon. As to the kind of experiment: NCI-60 one-dose screen, 48 h (100 = growth as untreated, 0 = no growth, -100 = all killed). As to conditions: 10 µM unless noted. On the procedure: Growth inhibition of the HCT-15 human tumor cell line is measured as a screen for anti-cancer activity. Cells are grown in 96 well plates and exposed to the test compound for 48 hours. Compounds are tested at a single concentration, which is 10^-5 M for most compounds. The reported endpoint is percent growth (GI% or GIPRCNT), where numbers from 0 - 100% represent growth inhibition, and numbers from -100% - 0 represent cell death. For example, a value of 40 represents 60% growth inhibition. A value of 0 means no net growth occurred over the course of the experiment. A value of -40 indicates 40% of cells at the beginning of the experiment died by the end of the experiment. A value of -100 means all cells are dead at the end of the experiment.
NCI-60 Human Tumor Cell Lines Screen was performed using the standard one-dose NCI protocol, which is described in more detail at https://dtp.cancer.gov/discovery_development/nci-60/default.htm.
Compounds with GIPRCNT values below 10 were considered active. Activity score was based on GIPRCNT using the following formula: […]
Score is 0 for GIPRCNT values of 100 or above, 50 for GIPRCNT values of 0, and 100 for GIPRCNT values of -100.
Regarding `CCOC(=O)C1=C(C)n2nc(CC#N)c(C#N)c2NC1c1ccc(Cl)cc1` (stereo not given), the growth was 97.1% (inactive).

Consider `CCN1CCN(c2ccc(NC(=O)Nc3nc4ccc(-c5ccccc5OC)cc4s3)cc2)CC1`, for which the growth is -83.2% (active). Regarding `CN(C)CCCn1c2c(c3cc(-c4cccc(S(N)(=O)=O)c4)ccc3c1=O)C(=O)c1ccccc1-2`, the growth was 61.7% (inactive). Under `C=C1C(=O)O[C@H]2[C@H]1CC/C(COC(=O)Nc1nc3ccccc3[nH]1)=C\CC[C@@]1(C)O[C@@H]21` stands 25.3% (inactive); under `O=C1NC(SCc2ccc(F)cc2)=N/C1=C/c1cccc(OCc2ccc(Cl)cc2)c1`, 72.1% (inactive); under `COC(=O)CCc1n(Cc2ccc3ccccc3c2)c2ccccc2[n+]1Cc1ccc2ccccc2c1`, 79.1% (inactive).

Take `CCOC(=O)c1cnn(-c2nc(-c3ccc(F)cc3)c(C#N)c(N3CCOCC3)n2)c1N`: the growth was 101% (inactive). Under `Cn1cc(-c2ccc3c(c2)ncn3-c2ccc(CC(=O)Nc3cc(C(C)(C)C)on3)cc2)cn1` stands 16.1% (inactive). Under `Fc1ccc(N/N=C/c2ccc(-n3cccn3)cc2)cc1` stands 83% (inactive); under `COc1ccc(/C=C/C(=O)/C=C(/C=C/c2ccc(OC)c(OC)c2)OB(F)F)cc1OC`, 0.848% (active); under `Cc1cc(C)n(-c2nc(-c3cccs3)c(C#N)c(=O)[nH]2)n1`, 71.1% (inactive). Under `Cc1cccc(C)c1NCc1nnc(-c2ccc(O)cc2)o1` stands 97.7% (inactive); under `COCCc1n(Cc2ccc3ccccc3c2)c2ccccc2[n+]1Cc1ccc2ccccc2c1`, 7.25% (active); under `CCCCc1nc(Cl)c(C2CC(c3ccc(Cl)cc3)=NN2c2cc(Cl)cc(Cl)c2)[nH]1` (stereo not given), 86.5% (inactive). Take `Cc1ccc2nc3nc4ccc[nH]c4cc3c2c1`: the growth is 60.4% (inactive). As for `CC(=O)c1c(OCC#N)ccc2c(C)cc(=O)oc12`, the growth was 102% (inactive). Under `Cn1c2c(c3ccc(-c4ccn[nH]4)cc3c1=O)C(=O)c1ccccc1-2` stands 15.7% (inactive); under `COc1cccc(NC(=O)Nc2ccc(Oc3ncnc4[nH]c(C)c(C)c34)cc2)c1`, 87.9% (inactive); under `C=C(C)[C@@H]1CC[C@]2(C(=O)NCCCO)CC[C@]3(C)[C@H](CC[C@@H]4[C@@]5(C)CCCNC(C)(C)[C@@H]5CC[C@]43C)[C@@H]12`, 68.6% (inactive).

For the compound `COc1cc(C2=NN(c3ccccc3)C(c3cccc(Nc4ccnc5cc(C(F)(F)F)ccc45)c3)C2)cc(OC)c1OC` (stereo not given), the growth was 78.1% (inactive). Under `Cc1[nH]c2ncnc(Oc3ccc(NC(=O)Nc4ccc(Cl)c(C(F)(F)F)c4)cc3)c2c1C` stands 48.3% (inactive); under `CCOC(=O)c1ccc(Nc2ncnc3ccc(NC(=O)c4ccccc4)cc23)cc1`, 78.3% (inactive). Under `CCOC(=O)NCCc1nc2c([nH]1)c(=O)n(C)c(=O)n2C` stands 97.6% (inactive); under `O=C(/C(=C/c1ccc([N+](=O)[O-])cc1)SCc1ccccc1)c1ccc(Cl)cc1`, 34.3% (inactive). Under `COc1ccc2[nH]c3nc4cnccc4cc3c2c1` stands 97.9% (inactive); under `S=C(Nc1ccc(Cl)cc1)c1ccccn1`, 98.1% (inactive).

Regarding `c1ccc2c3c([nH]c2c1)C(c1ccc(C2NCCc4c2[nH]c2ccccc42)cc1)NCC3` (stereo not given), the growth was -65.8% (active). The value for `COc1cc(C(=O)Nc2cc(OC)c3ccn(C)c3c2)cc2c1C[C@]1(C)CC[C@@H](O)C(C)(C)[C@H]1O2` was 20.9% (inactive). As to `O=C1NC(c2ccc(F)cc2)N=C2C(c3ccccc3)=NOC12` (stereo not given), the growth is 103% (inactive). Regarding `Cc1nccc2c3ccc(OCc4cn(-c5ccc(Cl)cc5)nn4)cc3n(CC(C)C)c12`, the growth is 18.7% (inactive). Under `O=C1NN(c2ccccc2)C(c2ccc3c(c2)OCO3)N2CCC[C@@H]12` (stereo not given in full) stands 102% (inactive); under `COc1ccc(-c2cc(-c3nnc(SCC(=O)Nc4ccc(/C(C)=N\O)cc4)n3-c3ccccc3)c3cc(OC)ccc3n2)cc1`, 70% (inactive). Under `CNc1cccc2c1C(=O)c1cccc(N)c1C2=O` stands 58.6% (inactive). On to `CC1CCN(CCCCCOc2ccc3oc4ccccc4c(=O)c3c2)CC1`, for which the growth was 35.7% (inactive). Under `O=C(NC[C@H](O)CN1CCc2ccccc2C1)c1cc(NC2COC2)ncn1` stands 103% (inactive); under `O=C1CCc2ccccc2N1`, 103% (inactive).

Regarding `Cc1cnc(SCc2ccc(Cl)cc2Cl)nc1Nc1ccc(Cl)c(Cl)c1`, the growth is 99.8% (inactive). Under `COc1ccc(/C=C(/C(=O)N2CCCC2)c2cc(OC)c(OC)c(OC)c2)cc1` stands 39.6% (inactive); under `O=C(Nc1ccc2ncnc(Nc3cccc(C(F)(F)F)c3)c2c1)c1cccs1`, 38.9% (inactive); under `O=C(C[n+]1cccc2cc(Cl)ccc21)c1ccc2c(c1)CCCC2`, 95.5% (inactive).

The values are drawn from PubChem BioAssay (NCI).
